Screening results (PubChem)
CTSL1 counter = counter-screen for PFM18AAP inhibitors: inhibitors of F. hepatica cathepsin L1 | recombinant F. hepatica cathepsin L1, Z-Leu-Arg-MCA fluorescence | inhibition, % at 5.96 µM | 300,000 tested, 0.49% active | AID 1906;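 active means inhibition above the mean of all tested compounds plus 3 SD, set per screening campaign, cut at about 17% in these data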;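 further: 0% = plate median of test compound wells and 100% = 1 µM Z-Phe-Ala-diazomethylketone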
pPAFAH inh = pPAFAH (human) enzyme inhibition. inhibition, % at 3.39 µM. 330,000 tested, 1.5% active. Q13093. recombinant pPAFAH, FP-rhodamine probe fluorescence polarization. AID 463082;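 active means inhibition above the mean inhibition across the screen plus 3 SD, cut at about 25% in these data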;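 further: inhibitors block binding of the rhodamine activity-based probe so polarization drops; 0% = enzyme with DMSO and 100% = wells lacking pPAFAH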
PAFAH2 FP inh = PAFAH2 (human) inhibition | Q99487 | recombinant PAFAH2, FP-rhodamine activity probe, fluorescence polarization | inhibition, % at 3.39 µM | 340,000 tested, 0.99% active | AID 492956;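 active means inhibition above the mean over all tested compounds plus 3 SD, cut at about 30% in these data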;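 further: inhibitors block probe labeling of enzyme so polarization drops; 0% = enzyme with DMSO and 100% = wells lacking PAFAH2 protein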
PP5 inh = blocks human protein phosphatase 5 activity | P53041 | purified PP5c, OMFP substrate fluorescence | inhibition, % at 6.7 µM | 320,000 tested, 0.18% active;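 active means inhibition above the campaign's mean inhibition across all tested compounds plus 3 SD, cut at about 9.5% in these data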;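 further: 0% = DMSO only and 100% = 100 µM cantharidin control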
PAFAH1B2 inh = blocks human PAF acetylhydrolase 1b catalytic subunit 2; AID 492953; 340,000 tested, 1.2% active; P68402; inhibition, % at 3.39 µM; recombinant PAFAH1B2, FP-rhodamine activity probe, fluorescence polarization;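 active means inhibition above the mean of all tested compounds plus 3 SD, cut at about 24% in these data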;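 further: 0% = enzyme with DMSO and 100% = wells lacking PAFAH1B2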
Target sequence (P68402 whole entry, looked up): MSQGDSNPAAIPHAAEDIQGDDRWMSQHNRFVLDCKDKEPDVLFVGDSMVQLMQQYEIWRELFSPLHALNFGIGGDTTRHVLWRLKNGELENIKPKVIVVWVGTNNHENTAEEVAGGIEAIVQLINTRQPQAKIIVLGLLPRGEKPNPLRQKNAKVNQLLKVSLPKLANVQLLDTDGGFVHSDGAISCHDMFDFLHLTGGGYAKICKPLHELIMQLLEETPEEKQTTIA
PAFAH1B3 FP inh = blocks human PAF acetylhydrolase 1B catalytic subunit 3; recombinant PAFAH1B3, FP-rhodamine probe, fluorescence polarization; 340,000 tested, 0.28% active; Q15102; inhibition, % at 3.39 µM;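 active means inhibition above the screen-wide average of all tested compounds plus 3 SD, cut at about 25% in these data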;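 further: 0% = enzyme with DMSO only and 100% = wells lacking PAFAH1B3 protein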
PAFAH2 confirm = PAFAH2 (human) inhibition, confirmed | shares compounds with PAFAH2 FP inh | inhibition, % at 3.39 µM | recombinant PAFAH2, FP-rhodamine activity probe, fluorescence polarization | AID 493030 | 2,300 tested, 65% active;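 active means mean inhibition over three repeats above a set limit taken from the earlier primary screen, cut at about 30% in these data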;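 further: inhibitor blocks binding of rhodamine activity probe so polarization falls; 0% = enzyme with DMSO and 100% = wells lacking PAFAH2 protein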
Starred values were filed as active, the others as inactive; . = not tested or not shown. Shown are actives, neighbours in structure and some others; about 3% of the full set was active somewhere.

SMILES	CTSL1 counter	pPAFAH inh	PAFAH2 FP inh	PP5 inh	PAFAH1B2 inh	PAFAH1B3 FP inh	PAFAH2 confirm
O=C(OCC(=O)c1ccc(Br)s1)c1ccc(O)cc1	.	19	66*	.	5	4	61*
CC(=O)Nc1ccc(N2CCN(C(=O)c3cccs3)CC2)cc1	-3	3	-11	4	1	4	.
O=C(c1ccccc1)c1ccc(C(=O)N2CCCC(C(F)(F)F)C2)cc1 (configuration not stated)	-3	3	-4	-1	-1	3	.
O=C(COC(=O)/C=C/c1cccs1)Nc1ccccc1Cl	-15	5	58*	1	-5	5	36*
COc1cc(/C=C/C(=O)OCC(=O)N2CC3(C)CC2CC(C)(C)C3)ccc1O (configuration not stated)	-3	5	42*	3	12	-6	20
CCOC(=O)c1c(-c2ccccc2)oc2ccc(OCC(=O)NNC(=O)CCCC(=O)O)cc12	.	.	41*	.	17	23	3
Cc1nc(NC(=O)COC(=O)/C=C/c2ccco2)c(Cl)cc1Cl	.	13	35*	1	0	3	18
O=C(OCC(=O)c1ccc[nH]1)c1ccc(C(F)(F)F)cc1	.	19	3	.	0	11	.
COCCc1nnc(NC(=O)C23CC4CC(CC(C4)C2)C3)s1	-1	3	2	1	15	9	.
COC(=O)c1cc(NS(=O)(=O)c2cccs2)cc(NS(=O)(=O)c2cccs2)c1	.	.	32*	.	3	7	13
Cc1ccc(C(=O)OCC(=O)Nc2ccc(N(C)C)cc2)cc1NC(=O)c1ccco1	-2	1	41*	0	-2	3	35*
COc1ccc2oc(=O)c(C(=O)NCC3CCCO3)cc2c1 (configuration not stated)	8	2	5	2	-3	4	.
N#Cc1c(NCCN)nc(-c2ccccc2)c2c1CCCC2	0	0	7	-2	3	2	.
Cc1ccsc1C(=O)OCC(=O)NCCCc1ccccc1	-3	13	30*	-1	11	-1	13
COc1cccc(NC(=O)COC(=O)c2cc(S(=O)(=O)N3CCOCC3)ccc2C)c1	-15	3	35*	0	1	6	21
O=C(COC(=O)Cn1cc(C(F)(F)F)ccc1=O)Nc1ccccc1	.	0	68*	0	1	0	60*
O=C(O)CCN1C(=O)/C(=C/c2ccc(-c3nc4ccccc4s3)o2)SC1=S	1	14	18	3	4	20	.
O=C1NC(=O)C(c2ccccc2)N1 (configuration not stated)	.	.	3	.	6	10	.
Cn1c(=O)c2c(nc(NC3CCCCC3)n2Cc2ccccc2)n(C)c1=O	3	13	1	0	4	-1	.
COc1ccccc1/C=C/C(=O)OCC(=O)NCc1ccco1	-1	4	62*	2	5	8	53*
COc1ccccc1CNC(=O)COC(=O)c1cc(C)oc1C	-2	2	7	0	1	7	.
O=C(COC(=O)c1ccc(S(=O)(=O)N2CCCC2)cc1)Nc1ccccc1	.	5	4	-2	1	3	.
Cc1cc(NC(=O)CSCC(=O)OCC(=O)c2cccc(Br)c2)no1	.	20	9	0	-3	-4	.
COc1ccc(NS(=O)(=O)c2cccc(C(=O)NNC(=O)c3ccc(O)c(Cl)c3)c2)cc1	.	10	1	1	1	6	.
O=C(CCSc1ccc(Cl)cc1)NCc1ccncc1	-3	2	-3	0	12	0	.
Cc1ccccc1NC(=O)COC(=O)CC1CCCC1	.	.	43*	.	4	-1	29
O=C(COC(=O)CC(c1ccccc1)c1ccccc1)Nc1cccc(F)c1	-6	13	77*	5	5	4	69*
